From PubChem BioAssay AID1347416 (National Center for Advancing Translational Sciences (NCATS), 2020)
About 1,600 (39%) of roughly 4,100 compounds were called active. Not shown: some 25% with an inconclusive outcome. Calls follow the shape of the dose curve; as a rule, active = well fitted inhibition curve with a large enough effect; inconclusive = small, poorly fitted or top-dose-only effect; inactive = no such curve, though single readings can be large or run the other way. The list shows a part of the results.

experiment: qHTS Validation assay for Inhibitors of Plasmodium falciparum Dd2 growth in vitro; also: nearly all actives have a fitted effect of over 70% in size; conditions: P. falciparum Dd2 in RBCs, SYBR Green growth, 72 h; series mostly up to 28.7 µM; activity change, negative = inhibition: at the top concentration
Procedure, shortened: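 P. falciparum Dd2-infected red blood cells (2.5% hematocrit, 0.3% parasitemia) grown 72 h at 37 °C under 5% O2 with compounds in a titration, 29 uM to 0.5 nM final. Growth read as SYBR Green-1 fluorescence after ~16 h lysis; artesunate 300 nM as positive control.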
% is scaled to controls: 0 for no effect and ±100 for the full control effect; potency is read from the fitted curve at half-maximal effect.

Potency, active:
COc1ccc(/C=N/Nc2cc(C)nc3ccccc23)cc1 2.11 µM
O=C(c1ccccc1F)N1CCC2(CC1)COc1ccccc1CN2 4.33 µM
CCCn1c2c(c(=N)c3c1CCC3)CCCC2 10.6 µM
CCc1ccc(Oc2c(C(F)(F)F)oc3c(CN4CCN(C)CC4)c(O)ccc3c2=O)cc1 0.75 µM
O=C(c1ccc(C(F)(F)F)cc1)N1CCc2nc(C3CC3)nc(-c3ccc(Cl)cc3)c2CC1 13.3 µM
O=C(CN1CCN(C(=O)c2ccco2)CC1)Nc1cc(Cl)ccc1Cl 5.96 µM
O=C1NC(=NC2CCCC2)C2(CCN(Cc3ccccc3)C2)N1c1cc(F)cc(F)c1 (stereo not drawn) 7.5 µM
Cc1cc(OC(C)C(=O)NCCc2c[nH]c3ccccc23)c2c(C)cc(=O)oc2c1 (stereo not drawn) 2.66 µM
COCCN1Cc2ccc(NCC(C)C)nc2C(C)(C(=O)Nc2ccncc2)C1 (stereo not drawn) 21.7 µM
CCCC(C)C(=O)Nc1ncc(S(=O)(=O)c2ccc([N+](=O)[O-])cc2)s1 (stereo not drawn) 5.96 µM
COc1cc2c(cc1OC)C(COc1ccc3c(C)cc(=O)oc3c1)N(C(=O)c1ccccc1C)CC2 (stereo not drawn) 15 µM
COCCCNc1nc2cc(OC)c(OC)cc2c2nc(-c3ccccc3)nn12 0.237 µM
COc1ccc(-c2[nH]nc3ncc(-c4cccnc4)nc23)cc1F 3.85 µM
CCC1=C(C(=O)OC)C(c2cccc(F)c2)N2C(CC(=O)NCCc3cccs3)=CSC2=N1 (stereo not drawn) 9.44 µM
CCCCOCc1cc(CN2CCN(c3cccc(Cl)c3)CC2)c(O)c2ncccc12 6.68 µM
O=C(NC1CCCC1)c1ccc(OC2CCN(CCCC(F)(F)F)CC2)c(Cl)c1 9.44 µM
CCOCc1cc(CN2CCN(c3ccccc3OC)CC2)c(O)c2ncccc12 5.96 µM
COc1ccc2nc(C[C@@H]3C[C@@H](C(C)C)[C@H](CNCc4ccccc4OC)C=C3C)[nH]c2c1 9.44 µM
CCN1CCN(c2cc(C)c3cc(NC(=O)/C=C/c4ccc(C)cc4)ccc3n2)CC1 4.22 µM
Oc1ccccc1Nc1nc(-c2ccccc2O)nc2ccccc12 0.944 µM
Cc1ccc(CN2CCc3nc(C4CC4)nc(-c4ccc(O)cc4)c3CC2)cc1 4.73 µM
CCOc1ccc(NC(=O)Nc2cc(OCC(F)(F)F)cc(OCC(F)(F)F)c2)cc1 13.3 µM
CN(C)CCNC(=O)c1nc2nc(-c3ccccc3)c(-c3cccc(F)c3)cc2n1C 19.3 µM
CCOC(=O)c1nnn(-c2nonc2-n2cccc2)c1CN1CCCCC1 7.5 µM
CCOc1ccccc1NC(C)C(=O)Nc1cc(C(F)(F)F)ccc1N1CCOCC1 (stereo not drawn) 2.66 µM
COc1ccccc1Nc1cnc2ccc(-c3ccc(F)cc3)nn12 6.85 µM
CCCC(O)(c1ccc(Cl)cc1)C(CN1CCOCC1)c1ccc(Cl)cc1 (stereo not drawn) 4.73 µM
O=C(Nc1ccc(C(F)(F)F)cc1)N1CCN(c2ccnc3cc(Cl)ccc23)CC1 5.31 µM
CCOC(=O)c1ccc2c(c1)N(C(CC)C(=O)Nc1ccccc1OC)C(=O)c1ccccc1S2 (stereo not drawn) 9.44 µM
COc1ccc(CCn2c(=N)c(C(=O)NCCN3CCOCC3)cc3c(=O)n4cccc(C)c4nc32)cc1OC 13.3 µM
O=c1c2ccccc2sc2nc(C3CCCCC3)n(Cc3ccco3)c(=O)c12 7.5 µM
O=C(Nc1ccc(C(=O)OC[C@@H]2CCCN3CCCC[C@H]23)cc1)c1cccc(Br)c1 6.68 µM
CCc1cccc2sc(N3CCN(C(=O)c4ccc([N+](=O)[O-])o4)CC3)nc12 1.06 µM
COC(=O)c1cc(O)cc(OC)c1Oc1cc(C)cc(O)c1C(=O)O 4.22 µM
COc1cc2c(Nc3ccc(Br)cc3F)ncnc2cc1OCC1CCN(C)CC1 5.96 µM
O=C(Nc1nc(-c2ccccn2)cs1)c1cccc(S(=O)(=O)N2CCOCC2)c1 5.96 µM
O=C(CCS(=O)(=O)c1cc(Br)cc2c1N(C(=O)C1CC1)CC2)Nc1ccc(C(F)(F)F)cc1 1.33 µM
Cc1cc(NC(=O)CN2CCN(c3ccc(O)cc3)CC2)no1 4.73 µM

Activity change, negative = inhibition, inactive:
CC(C)CN1C(=O)CO[C@H](c2ccc(NC(=O)C3CCCC3)cc2)[C@H]1CO 36.8% [at 43.1 µM]
CN(C)c1ccc(NC(=O)Oc2ccccc2)cc1 11.4%
CC1(C)C[C@H](NCc2ccc(CO)o2)[C@@]2(CCC(=O)NCCN3CCOCC3)CC[C@](C)(O)C[C@@H]12 4.43%
O=C(C1CC1)N(Cc1nc2ccccc2c(=O)[nH]1)Cc1cccs1 20.1%
CCN1c2cc(C(=O)Nc3ccc4c(c3)CCC4)ccc2C(=O)N2CCCCC21 (stereo not drawn) -10%
O=C(NC1CCCN(c2cc(-c3ccccc3)[nH]n2)C1)c1cc(F)ccc1F (stereo not drawn) -3.71%
CCCS(=O)(=O)N1CC(=O)N(c2cccc(F)c2)C(C)(C(=O)NC2CCCCCC2)C1 (stereo not drawn) 23.3%
CN(C)c1cc(N2CCCC(NC(=O)NCc3ccccc3)C2)ncn1 (stereo not drawn) -4.58%
O=C(c1ccsc1)N1CCCCCC1c1nc(-c2cccnc2)no1 (stereo not drawn) 9.04%
CCOC(=O)C1=C(C)N=c2s/c(=C\c3ccc(OCC(=O)O)cc3)c(=O)n2C1c1ccccc1OC (stereo not drawn) -9.3%
COc1cncc(-c2cc(C(=O)NCc3cccnc3)c3c(c2)N(C)CCO3)c1 9.35% [at 43.1 µM]
Cc1ccc(Nc2nnc(SCC(=O)c3ccc(O)cc3O)s2)cc1 -5.84%
COc1ccc(C(=O)N2CCCC3(C2)NC(=O)N(Cc2cccc(Cl)c2)C3=O)cc1F (stereo not drawn) -22%
COc1cc2c(cc1OC)[C@H](C)N(C(=O)COc1ccccc1)CC2 -6.38%
COCCN(CC1CCCO1)c1nc(CCN)nc2ccccc12 (stereo not drawn) 52.7%
COc1cccc(CNC(=O)CSc2n[nH]c(-c3ccccc3Cl)n2)c1OC 16.8%
O=C1NCCCCCCN(C(=O)c2cnccn2)[C@H]2CCCC[C@@H]12 15.9%
COc1ccc(NC(=O)c2ccc3c(c2)n(C)c(=O)c2ccnn23)cc1OC -18.1%
CN(CC1CCOCC1)S(=O)(=O)c1ccc(F)c(Cl)c1 28.6%
Nc1cc(Cl)ccc1N1CCCC1 25.9%
Cc1ccccc1NC(=O)c1c(NC(=O)c2cccs2)sc2c1CCC(C)C2 (stereo not drawn) -9.18%
CCSc1nnc(SCC(=O)c2c(N)n(C)c(=O)n(C)c2=O)s1 -13.4%
Cc1ccc(-c2nc(C)c(C(=O)O)s2)cc1 29.2%
O=C(O)COc1ccc(-c2nccc(-c3cccs3)n2)cc1 25.3%
c1cc(Nc2ncnc3sc4c(c23)CCC4)ccn1 -8.48%
